Experimental data as given in the supplement of paper PMC11219838.

System: Caenorhabditis elegans dauer (daf-2(e1370))
Assay: proportion of mobile C. elegans dauer larvae relative to DMSO control (fraction of DMSO control); higher = more viable, less nematicidal, active = 0.63 or less; extreme values may be limits of the assay
Conditions: 60 µM; 5 days; temperature: 20 °C
Outline: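 Compound was added by pinning to 60 µM final, giving 0.6% v/v DMSO, in 96-well plates containing about 20 C. elegans dauers per well in liquid NGM. These dauers came from synchronized larvae held on MYOB plates with E. coli OP50 for 48 h at 25 °C. Plates were sealed and shaken at 200 rpm at 20 °C for 5 days. Under a dissection microscope, the proportion of mobile worms was scored relative to DMSO wells, and two biological replicates were averaged.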

| SMILES | proportion of mobile C. elegans dauer larvae |
| --- | --- |
| CCc1ccc(NC(=O)CSc2nnc(-c3ccc(Cl)cc3Cl)o2)cc1 | 1 (inactive) |
| COc1ccc(-c2nnc(SCC(=O)N3CC(C)CC(C)C3)o2)cc1 (stereo unspecified) | 1 (inactive) |
| Cc1ccc(-c2nc(-c3ccncc3)no2)c(Cl)c1 | 1 (inactive) |
| COc1ccc(-c2noc(COc3ccc(Br)cc3)n2)cc1 | 1 (inactive) |
| c1ccc(-c2noc(COc3ccc4c(c3)CCCC4)n2)cc1 | 1 (inactive) |
| Cc1ccc(-c2noc(-c3ccc(C)cc3C)n2)cc1 | 1 (inactive) |
| CCCOc1ccc(-c2nc(-c3ccncc3)no2)cc1 | 0.5 (active) |
| CC(Sc1nnc(-c2ccco2)o1)C(=O)NC(c1ccccc1)c1ccccc1 (stereo unspecified) | 1 (inactive) |
| Cc1[nH]c2ccc(-c3nnc(SCC(=O)NCc4ccc(F)cc4)o3)cc2c1C | 1 (inactive) |
| CNC(=O)c1ccccc1-c1nc(-c2ccccc2Cl)no1 | 1 (inactive) |
| O=C(CSc1nnc(-c2ccncc2)o1)Nc1ccccc1Cl | 1 (inactive) |
| Clc1ccc(CSc2nnc(-c3ccc(Cl)cc3)o2)cc1 | 1 (inactive) |
| Brc1ccc(-c2noc(-c3ccco3)n2)o1 | 0.391 (active) |
| CCN(Cc1ccccc1)C(=O)c1ccccc1-c1nc(-c2cccc(C)c2)no1 | 1 (inactive) |
| COc1nc(C)ccc1-c1noc(-c2ccc(F)cc2)n1 | 1 (inactive) |
| O=C(CSc1nnc(-c2ccc(Br)cc2)o1)NC1CCCCC1 | 1 (inactive) |
| CC(C)(C)C(=O)Nc1ccccc1-c1nc(-c2ccncc2)no1 | 1 (inactive) |
| COc1ccc(-c2noc(COc3ccccc3)n2)cc1 | 1 (inactive) |
| CC(Sc1nnc(-c2ccccc2)o1)C(=O)Nc1nccs1 (stereo unspecified) | 1 (inactive) |

| SMILES | proportion of mobile C. elegans dauer larvae |
| --- | --- |
| Clc1ccc(SCc2nc(-c3cccnc3)no2)cc1 | 0.156 (active) |
| CCc1ccc(OCc2nc(-c3ccccn3)no2)cc1 | 1 (inactive) |
| CC(=O)Nc1ccc(-c2nnc(SCc3ccccc3)o2)cc1 | 1 (inactive) |
| CCN(C(=O)CSc1nnc(-c2ccncc2)o1)c1ccccc1 | 1 (inactive) |
| Cc1ccc(-c2nnc(SCC(=O)NCCc3ccccc3)o2)cc1 | 1 (inactive) |
| Cc1ccc(CSc2nnc(-c3ccco3)o2)c(C)c1 | 1 (inactive) |
| CCOc1cc(-c2nc(-c3ccc(C)nc3OCC)no2)cc(OCC)c1OCC | 1 (inactive) |
| O=C(CSc1nnc(-c2ccccc2)o1)N1CCc2ccccc21 | 1 (inactive) |
| CCOc1ccccc1-c1nnc(SCc2ccc(C(=O)OC)o2)o1 | 1 (inactive) |
| O=C(CSc1nnc(-c2ccccc2)o1)Nc1cccc(F)c1 | 1 (inactive) |
| Cc1ccccc1-c1nnc(SCc2ccccc2Cl)o1 | 1 (inactive) |
| c1ccc(COc2cccc(-c3nc(-c4ccncc4)no3)c2)cc1 | 1 (inactive) |
| Clc1ccc(CSc2nnc(-c3ccccc3)o2)cc1Cl | 1 (inactive) |
| Cc1ccc(C)c(-c2nc(-c3ccc(Cl)cc3)no2)c1 | 1 (inactive) |
| CCn1c(C)cc(C(=O)CSc2nnc(-c3ccccc3)o2)c1C | 1 (inactive) |
| CCN(CC)C(=O)CSc1nnc(-c2ccc(Cl)cc2Cl)o1 | 1 (inactive) |
| Cc1cccc(-c2nnc(SCC(=O)NCCc3ccccc3)o2)c1 | 1 (inactive) |
| Brc1ccccc1-c1nc(-c2ccccn2)no1 | 0.738 (inactive) |
| CC(Oc1ccccc1)c1nc(-c2cccnc2)no1 (stereo unspecified) | 1 (inactive) |

System: Ditylenchus dipsaci
Assay: proportion of mobile D. dipsaci (mixed stage) relative to DMSO control (fraction of DMSO control); higher = more viable, less nematicidal, active = 0.86 or less; extreme values may be limits of the assay
Conditions: 60 µM; 5 days; temperature: 20 °C
Outline: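 D. dipsaci were grown on pea plants in Gamborg B-5 agar and extracted through a filter funnel into water, and about 20 worms were added per 96-well well in distilled water. Compound was pinned to 60 µM final (0.6% v/v DMSO), and sealed plates were shaken at 200 rpm for 5 days at 20 °C. After 2 µL 1 M NaOH was added, mobile worms were scored microscopically. Mobility was expressed relative to DMSO controls and averaged over two biological replicates.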

| SMILES | proportion of mobile D. dipsaci |
| --- | --- |
| CCc1ccc(NC(=O)CSc2nnc(-c3ccc(Cl)cc3Cl)o2)cc1 | 1 (inactive) |
| COc1ccc(-c2nnc(SCC(=O)N3CC(C)CC(C)C3)o2)cc1 (stereo unspecified) | 1 (inactive) |
| Cc1ccc(-c2nc(-c3ccncc3)no2)c(Cl)c1 | 1 (inactive) |
| COc1ccc(-c2noc(COc3ccc(Br)cc3)n2)cc1 | 1 (inactive) |
| c1ccc(-c2noc(COc3ccc4c(c3)CCCC4)n2)cc1 | 1 (inactive) |
| Cc1ccc(-c2noc(-c3ccc(C)cc3C)n2)cc1 | 1 (inactive) |
| CCCOc1ccc(-c2nc(-c3ccncc3)no2)cc1 | 1 (inactive) |
| CC(Sc1nnc(-c2ccco2)o1)C(=O)NC(c1ccccc1)c1ccccc1 (stereo unspecified) | 1 (inactive) |
| Cc1[nH]c2ccc(-c3nnc(SCC(=O)NCc4ccc(F)cc4)o3)cc2c1C | 1 (inactive) |
| CNC(=O)c1ccccc1-c1nc(-c2ccccc2Cl)no1 | 1 (inactive) |
| O=C(CSc1nnc(-c2ccncc2)o1)Nc1ccccc1Cl | 1 (inactive) |
| Clc1ccc(CSc2nnc(-c3ccc(Cl)cc3)o2)cc1 | 1 (inactive) |
| Brc1ccc(-c2noc(-c3ccco3)n2)o1 | 1 (inactive) |
| CCN(Cc1ccccc1)C(=O)c1ccccc1-c1nc(-c2cccc(C)c2)no1 | 1 (inactive) |
| COc1nc(C)ccc1-c1noc(-c2ccc(F)cc2)n1 | 1 (inactive) |
| O=C(CSc1nnc(-c2ccc(Br)cc2)o1)NC1CCCCC1 | 1 (inactive) |
| CC(C)(C)C(=O)Nc1ccccc1-c1nc(-c2ccncc2)no1 | 1 (inactive) |
| COc1ccc(-c2noc(COc3ccccc3)n2)cc1 | 1 (inactive) |
| CC(Sc1nnc(-c2ccccc2)o1)C(=O)Nc1nccs1 (stereo unspecified) | 1 (inactive) |

| SMILES | proportion of mobile D. dipsaci |
| --- | --- |
| Clc1ccc(SCc2nc(-c3cccnc3)no2)cc1 | 1 (inactive) |
| CCc1ccc(OCc2nc(-c3ccccn3)no2)cc1 | 1 (inactive) |
| CC(=O)Nc1ccc(-c2nnc(SCc3ccccc3)o2)cc1 | 1 (inactive) |
| CCN(C(=O)CSc1nnc(-c2ccncc2)o1)c1ccccc1 | 1 (inactive) |
| Cc1ccc(-c2nnc(SCC(=O)NCCc3ccccc3)o2)cc1 | 1 (inactive) |
| Cc1ccc(CSc2nnc(-c3ccco3)o2)c(C)c1 | 1 (inactive) |
| CCOc1cc(-c2nc(-c3ccc(C)nc3OCC)no2)cc(OCC)c1OCC | 1 (inactive) |
| O=C(CSc1nnc(-c2ccccc2)o1)N1CCc2ccccc21 | 1 (inactive) |
| CCOc1ccccc1-c1nnc(SCc2ccc(C(=O)OC)o2)o1 | 1 (inactive) |
| O=C(CSc1nnc(-c2ccccc2)o1)Nc1cccc(F)c1 | 1 (inactive) |
| Cc1ccccc1-c1nnc(SCc2ccccc2Cl)o1 | 1 (inactive) |
| c1ccc(COc2cccc(-c3nc(-c4ccncc4)no3)c2)cc1 | 1 (inactive) |
| Clc1ccc(CSc2nnc(-c3ccccc3)o2)cc1Cl | 1 (inactive) |
| Cc1ccc(C)c(-c2nc(-c3ccc(Cl)cc3)no2)c1 | 1 (inactive) |
| CCn1c(C)cc(C(=O)CSc2nnc(-c3ccccc3)o2)c1C | 1 (inactive) |
| CCN(CC)C(=O)CSc1nnc(-c2ccc(Cl)cc2Cl)o1 | 1 (inactive) |
| Cc1cccc(-c2nnc(SCC(=O)NCCc3ccccc3)o2)c1 | 1 (inactive) |
| Brc1ccccc1-c1nc(-c2ccccn2)no1 | 1 (inactive) |
| CC(Oc1ccccc1)c1nc(-c2cccnc2)no1 (stereo unspecified) | 1 (inactive) |
